# Most compounds without a hit are left out; they make up all but 2.3% or so of the library.
# M1 antag: human M1 muscarinic receptor antagonists, primary screen, CHO-K1 cells, Fluo-8 calcium fluorescence, 1536-well. 1.3% of 360,000 active. inhibition, % at 3 µM. CHO-K1 hM1, ACh EC80 antagonist. AID 588852, 2011. Muscarinic acetylcholine receptor M1 (Homo sapiens), P11229;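 active = percent inhibition above its own plate's cutoff, namely the mean of that plate's compound wells plus 3 SD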;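 also: peak over basal fluorescence ratio during 140 s after agonist addition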
# Target sequence (P11229 whole entry, looked up): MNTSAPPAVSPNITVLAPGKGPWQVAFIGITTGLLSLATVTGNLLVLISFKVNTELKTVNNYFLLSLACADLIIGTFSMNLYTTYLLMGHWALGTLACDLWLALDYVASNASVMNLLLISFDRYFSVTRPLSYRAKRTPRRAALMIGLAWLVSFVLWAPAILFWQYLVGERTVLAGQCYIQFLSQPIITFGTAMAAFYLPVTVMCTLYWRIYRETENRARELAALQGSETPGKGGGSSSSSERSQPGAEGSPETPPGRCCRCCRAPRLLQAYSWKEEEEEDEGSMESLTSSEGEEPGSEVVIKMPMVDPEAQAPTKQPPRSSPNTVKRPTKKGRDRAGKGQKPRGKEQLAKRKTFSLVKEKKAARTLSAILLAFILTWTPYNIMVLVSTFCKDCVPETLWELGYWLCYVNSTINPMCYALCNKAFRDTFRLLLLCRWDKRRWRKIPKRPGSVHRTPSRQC
# CHO-K1 Ca PAM: nonselective calcium activators in parental CHO-K1 cells, primary screen, counter-screen for M1 PAM project, cell-based, Fluo-8 calcium fluorescence, full deck, 1536-well. activation, % at 3 µM. 0.02% of 360,000 active. ATP EC20; 0% at ATP EC20, 100% at ATP max;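 active = activation above the run cutoff, the mean activation of all test compounds plus 3 SD, cut at about 40% in these data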;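 also: peak over basal fluorescence ratio in a 140 s read after ATP addition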
# CHRM1 agonist: human M1 muscarinic receptor agonists, primary screen, Fluo-8 calcium fluorescence, CHO-K1 cells, HTS; CHO-K1 hM1, agonist mode; 0% DMSO, 100% acetylcholine EC100; activation, % at 3 µM; 0.33% of 360,000 active; AID 588814, 2011;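 active = activation above the run's mean compound activation plus 3 SD, cut at about 16% in these data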;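 also: peak over basal fluorescence ratio within a 140 s kinetic read after compound addition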
# CHO-K1 Ca ag: counter-screen for M1 agonists: effect in parental CHO-K1 cells; 0.48% of 360,000 active; Fluo-8 calcium fluorescence; scaled to maximal ATP response, vehicle zero; activation, % at 3 µM; AID 602248, 2012; in the data active = activation above about 15%;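 also: untransfected CHO-K1 host cells lacking M1 receptor as counterscreen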
# CHO-K1 Ca antag: counter-screen for M1 antagonists: effect in parental CHO-K1 cells. 0.6% of 360,000 active. inhibition, % at 3 µM. ATP-induced calcium, Fluo-8 fluorescence;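 active = inhibition above a per-plate cutoff, the plate's mean sample inhibition plus 3 SD, cut at about 24% in these data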
# M1 PAM: human M1 muscarinic receptor positive allosteric modulators, primary screen, CHO-K1 cells, Fluo-8 calcium fluorescence, 1536-well; CHO-K1 hM1, ACh EC20; 0% = ACh EC20, 100% = maximal ACh; activation, % at 3 µM; 0.088% of 360,000 active; AID 588819, 2011; in the data active = activation above about 19%, passing the limit was not always enough
# Numbers stand for hits; 0 = inactive; - = no result given.
SMILES,M1 antag,CHO-K1 Ca PAM,CHRM1 agonist,CHO-K1 Ca ag,CHO-K1 Ca antag,M1 PAM
CC(C)(C)OC(=O)[C@H](Cc1ccccc1)NC(=O)c1nc[nH]c1C(=O)NCC(=O)OCc1ccccc1,0,0,0,0,0,0
COc1ccc(C2CC(=O)c3c(O)cc(O)cc3O2)cc1O (centres undefined),28.4,0,0,0,0,0
CCCCCCN1C=CC(=C/C=C(\C#N)C(=O)OCC)C=C1,60.0,0,150.1,73.0,43.0,0
O=C(CN(CCO)Cc1ccccc1)N1CCN(S(=O)(=O)c2ccccc2)CC1,0,0,0,0,0,0
CC(C(=O)c1ccc(-c2ccccc2)cc1)[n+]1cccc(NC(=O)c2ccccc2)c1 (centres undefined),50,0,0,0,0,0
CN1CCCCC1CCN1c2ccccc2Sc2ccc(S(C)=O)cc21 (centres undefined),99.3,0,0,0,0,0
O=C(ONc1ccc(N=NC(=O)c2ccccc2O)cc1)c1ccccc1,0,0,0,0,28.1,0
Cc1onc(-c2ccccc2)c1C(=O)NC(=S)NNC(=O)c1ccc(O)cc1O,0,0,0,0,0,0
CN1CCCCCC1=Nc1ccccc1C#N,26.6,0,0,0,0,0
CN(C)CCC#CC1(O)c2ccccc2-c2ccccc21,66,0,0,0,0,0
CC(=O)Nc1cc(-c2ccc(CO)cc2)cn2c(-c3cccc(C(F)(F)F)c3)cnc12,0,0,0,0,0,0
Cc1ccc(Cn2cc(CN3CC(N4CCSCC4)CS3(=O)=O)nn2)cc1 (centres undefined),-,0,-,0,0,-
Cn1nc(C(=O)NNC(=O)C2CSC3(C)CCC(=O)N23)c2ccccc2c1=O (centres undefined),0,0,0,0,0,0
CCN1CCN(c2ccc(NC(=O)CCc3c(C)nc4c(-c5ccccc5)c(C)nn4c3C)cc2)CC1,37,0,0,0,0,0
CC1(C)NC(=O)N(CC(O)COc2cc3ccccc3cc2C(=O)N2CCCCC2)C1=O (centres undefined),0,0,0,0,0,0
CC(=O)N1CCN(S(=O)(=O)c2cccc(C(=O)NNC(=O)COc3ccc(F)cc3)c2)CC1,0,0,0,0,0,0
O=Nc1c(O)n(Cc2ccc(Cl)c(Cl)c2)c2ccccc12,0,0,19.4,0,0,24.5
CCOc1ccccc1NC(=O)COC(=O)CC(C)(C)CC1=NS(=O)(=O)c2ccccc2N1,0,0,0,0,0,0
O=C(NC(=S)NNC(=O)c1cccs1)c1ccccc1,0,0,0,0,0,0
CC1(C)Cc2cccc(OCC(=O)Nc3ccccc3N3CCOCC3)c2O1,29.7,0,0,0,0,0
OC(C#CCN1CCCCC1)(c1ccccc1)c1ccccc1,100.0,0,0,0,0,0
C=CCOc1ccc(/C=C/C(=O)OCc2csc(CC(=O)Nc3ccccc3C)n2)cc1,0,0,0,0,0,0
CC(=O)c1ccc(OCC(=O)NCc2ccc(F)cc2)cc1,0,0,0,0,0,0
Cc1c2cnn(CC(=O)NC3CCCC3)c(=O)c2c(C)n1Cc1ccccc1,0,0,23,0,0,0
CCCc1cc(=O)oc2c3c(cc(OCC(=O)N4CCC(C(=O)O)CC4)c12)OC(C)(C)CC3,0,0,0,0,0,0
SMILES,M1 antag,CHO-K1 Ca PAM,CHRM1 agonist,CHO-K1 Ca ag,CHO-K1 Ca antag,M1 PAM
Cc1cccc(NC(=O)c2nc[nH]c2C(=O)NCCCCCNC(=O)OC(C)(C)C)c1,0,0,0,0,0,0
O=C(O)/C=C/C(=O)Nc1ccc(Oc2ccccc2)cc1,0,0,0,0,0,0
CCN1CCC2(CC1)N=C(c1ccc(F)cc1)C(=S)N2C(=O)c1ccc(C(C)(C)C)cc1,100.5,0,0,0,0,0
O=C(CS(=O)(=O)c1cn(CC(=O)N2CCOCC2)c2ccccc12)Nc1ccccc1F,0,0,0,0,0,0
CN1N=C(C(=O)N=c2sc3ccccc3n2C)CCC1=O,0,0,0,0,0,0
CC1CCCN(S(=O)(=O)c2ccc3c(c2)OCCO3)C1 (centres undefined),0,0,0,0,0,0
CCN(C1CCCCC1)S(=O)(=O)c1ccc(S(=O)(=O)NCc2ccncc2)cc1,35.3,0,0,18.1,0,0
CCOC(=O)C1(CCOc2ccccc2)CCN(Cc2nccn2CC)CC1,27.1,0,0,0,0,0
Cc1nc(-c2ccc(O)c(O)c2)cs1,0,0,0,0,26,0
N=C1/C(=C\c2coc3ccccc3c2=O)C(=O)N=C2SC=CN12,40.7,0,47.0,83.2,31.0,0
COc1cccc(NC(=O)C2(C)CCN2C(=O)Cc2cccc3ccccc23)c1 (centres undefined),0,0,0,0,0,0
Cc1cccc(C(=O)N2CCC[C@H]2C(=O)N2CCC[C@H]2C(=O)NCc2ccncc2)c1,-,0,-,0,0,-
Cc1nc2c(-c3ccccc3)c(C)nn2c(C)c1CCC(=O)NCc1ccco1,0,0,0,0,0,0
O=C(COc1ccc(S(=O)(=O)N2CCOCC2)cc1)NC1CC1,0,0,0,0,0,0
FC(F)(F)c1cccc(-n2c(Cn3nnc4ccccc43)n[nH]c2=S)c1,0,0,0,0,0,0
O=C(Cn1cnc2ccccc21)N/N=C/c1ccccc1,0,0,0,17.5,0,0
CCc1ccc2nc(N(CCCN(C)C)C(=O)c3ccc(S(=O)(=O)N4CCCC4)cc3)sc2c1,39.0,0,0,0,0,0
CN(CC(=O)Nc1ccc(C(N)=O)cc1)CC(=O)Nc1ccccc1Br,0,0,0,0,0,0
Cc1ccc(S(=O)(=O)NC2=NCN(Cc3ccccc3)CN2)cc1,0,0,0,0,0,0
O=C(NCCN1CCOCC1)N1c2ccccc2Sc2ccccc21,61.5,0,0,0,0,0
O=C(c1ccco1)N1CCN(c2ccc(Cl)c(Cl)c2)CC1,33,0,0,0,26,0

# Screening results: PubChem, The Scripps Research Institute Molecular Screening Center
